Measurements from PubChem BioAssay AID1159580 (chemical genetic matrix, 2015).
Among all 5,500 compounds or so, about 2,000 (36%) were called active. Not shown: some 18% with an inconclusive outcome. Rule as the data show it: active = normalized growth mostly below about 0.91 (no sharp cut-off); inconclusive = no clear call, values can overlap the other calls; inactive = mostly above about 0.92. This is one part of the list.

Experiment: chemical genetic growth profiling, strain panel (AID 1159580);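 also: tested at 20 µM; growth read once vehicle control cultures reached saturation at 30 °C; 1 = growth at the plate median or of vehicle wells; lower values mean less growth of the strain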
Settings: growth OD
[1] = S. cerevisiae deletion strains, locus YDL101C, strain DUN1, hits give low values
[2] = S. cerevisiae deletion strains, locus YHR030C, strain SLT2, hits give low values

Measured: normalized growth

Cc1cc(Br)ccc1-n1c(Sc2c([N+](=O)[O-])cc(C(F)(F)F)cc2[N+](=O)[O-])nc2ccccc2c1=O
inactive: S. cerevisiae deletion strains, locus YAR019C, strain CDC15, hits give low values 0.99 | S. cerevisiae deletion strains, locus YBL105C, strain PKC1, hits give low values 0.985 | S. cerevisiae deletion strains, locus YBR135W, strain CKS1, hits give low values 0.984 | S. cerevisiae deletion strains, locus YBR136W, strain MEC1, hits give low values 0.978 | S. cerevisiae deletion strains, locus YBR160W, strain CDC28, hits give low values 0.988 | S. cerevisiae deletion strains, locus YDL017W, strain CDC7, hits give low values 0.989 | S. cerevisiae deletion strains, locus YDL028C, strain MPS1, hits give low values 0.983 | [1] 0.988 | S. cerevisiae deletion strains, locus YDL108W, strain KIN28, hits give low values 0.984 | S. cerevisiae deletion strains, locus YDL132W, strain cdc53, hits give low values 0.994 | S. cerevisiae deletion strains, locus YDL214C, strain PRR2, hits give low values 0.892 | S. cerevisiae deletion strains, locus YDR052C, strain DBF4, hits give low values 0.989 | S. cerevisiae deletion strains, locus YDR054C, strain cdc34, hits give low values 0.985 | S. cerevisiae deletion strains, locus YDR226W, strain ADK1, hits give low values 0.981 | S. cerevisiae deletion strains, locus YDR477W, strain SNF1, hits give low values 0.933 | S. cerevisiae deletion strains, locus YER123W, strain YCK3, hits give low values 0.901 | S. cerevisiae deletion strains, locus YER133W, strain GLC7, hits give low values 0.933 | S. cerevisiae deletion strains, locus YFL009W, strain cdc4, hits give low values 0.986 | S. cerevisiae deletion strains, locus YFL029C, strain CAK1, hits give low values 0.986 | S. cerevisiae deletion strains, locus YFR003C, strain YPI1, hits give low values 0.986 | S. cerevisiae deletion strains, locus YFR019W, strain FAB1, hits give low values 0.952 | S. cerevisiae deletion strains, locus YFR028C, strain CDC14, hits give low values 0.994 | S. cerevisiae deletion strains, locus YGR040W, strain KSS1, hits give low values 0.938 | S. cerevisiae deletion strains, locus YGR052W, strain FMP48, hits give low values 0.945 | S. cerevisiae deletion strains, locus YGR092W, strain DBF2, hits give low values 0.968 | [2] 0.972 | S. cerevisiae deletion strains, locus YHR079C, strain IRE1, hits give low values 0.922 | S. cerevisiae deletion strains, locus YHR082C, strain KSP1, hits give low values 0.997 | S. cerevisiae deletion strains, locus YHR205W, strain SCH9, hits give low values 0.879 | S. cerevisiae deletion strains, locus YIL147C, strain SLN1, hits give low values 0.984 | S. cerevisiae deletion strains, locus YJL095W, strain BCK1, hits give low values 0.88 | S. cerevisiae deletion strains, locus YJL128C, strain PBS2, hits give low values 0.915 | S. cerevisiae deletion strains, locus YJL157C, strain FAR1, hits give low values 0.927 | S. cerevisiae deletion strains, locus YJR016C, strain ILV3, hits give low values 0.987 | S. cerevisiae deletion strains, locus YJR066W, strain TOR1 (second series), hits give low values 0.885 | S. cerevisiae deletion strains, locus YJR066W, strain TOR1, hits give low values 1.06 | S. cerevisiae deletion strains, locus YKL048C, strain ELM1, hits give low values 0.946 | S. cerevisiae deletion strains, locus YKL067W, strain YNK1, hits give low values 0.943 | S. cerevisiae deletion strains, locus YKL101W, strain HSL1, hits give low values 0.93 | S. cerevisiae deletion strains, locus YKL193C, strain SDS22, hits give low values 0.982 | S. cerevisiae deletion strains, locus YKL203C, strain TOR2, hits give low values 1 | S. cerevisiae deletion strains, locus YLR133W, strain CKI1, hits give low values 0.95 | S. cerevisiae deletion strains, locus YLR403W, strain SFP1, hits give low values 0.961 | S. cerevisiae deletion strains, locus YML070W, strain DAK1, hits give low values 0.923 | S. cerevisiae deletion strains, locus YMR001C, strain CDC5, hits give low values 0.981 | S. cerevisiae deletion strains, locus YMR205C, strain PFK2 (second series), hits give low values 0.939 | S. cerevisiae deletion strains, locus YMR277W, strain FCP1, hits give low values 0.982 | S. cerevisiae deletion strains, locus YNL006W, strain LST8, hits give low values 0.981 | S. cerevisiae deletion strains, locus YNL020C, strain ARK1, hits give low values 0.943 | S. cerevisiae deletion strains, locus YNL161W, strain CBK1, hits give low values 0.982 | S. cerevisiae deletion strains, locus YNL183C, strain NPR1, hits give low values 1.02 | S. cerevisiae deletion strains, locus YNL207W, strain RIO2, hits give low values 0.999 | S. cerevisiae deletion strains, locus YNL222W, strain SSU72, hits give low values 0.983 | S. cerevisiae deletion strains, locus YNL307C, strain MCK1 (second series), hits give low values 0.932 | S. cerevisiae deletion strains, locus YOL078W, strain AVO1, hits give low values 0.984 | S. cerevisiae deletion strains, locus YOL136C, strain PFK27, hits give low values 0.926 | S. cerevisiae deletion strains, locus YOR061W, strain CKA2, hits give low values 0.937 | S. cerevisiae deletion strains, locus YOR119C, strain RIO1, hits give low values 0.998 | S. cerevisiae deletion strains, locus YOR231W, strain MKK1, hits give low values 0.955 | S. cerevisiae deletion strains, locus YOR329C, strain SCD5, hits give low values 0.988 | S. cerevisiae deletion strains, locus YPL031C, strain PHO85, hits give low values 0.923 | S. cerevisiae deletion strains, locus YPL153C, strain RAD53, hits give low values 0.917 | S. cerevisiae deletion strains, locus YPL204W, strain HRR25, hits give low values 0.928 | S. cerevisiae deletion strains, locus YPL209C, strain IPL1, hits give low values 0.99 | S. cerevisiae deletion strains, locus YPL256C, strain CLN2, hits give low values 0.943 | S. cerevisiae deletion strains, locus YPR025C, strain CCL1, hits give low values 0.983 | S. cerevisiae deletion strains, locus YPR106W, strain ISR1, hits give low values 0.968 | S. cerevisiae deletion strains, locus YPR111W, strain DBF20, hits give low values 0.972 | S. cerevisiae deletion strains, strain NNK1, hits give low values 0.968 | S. cerevisiae deletion strains, strain TSCII, hits give low values 0.993
active: S. cerevisiae deletion strains, locus YLR113W, strain HOG1, hits give low values 0.841

CC(=O)c1sc(SCc2ccc(Cl)cc2)c2c1CC(C)(C)CC2=O
inactive: S. cerevisiae deletion strains, locus YAL013W, strain DEP1, hits give low values 0.97 | S. cerevisiae deletion strains, locus YBR229C, strain ROT2, hits give low values 1.06 | [1] 1.01 | S. cerevisiae deletion strains, locus YDL134C, strain PPH21, hits give low values 0.976 | S. cerevisiae deletion strains, locus YDR150W, strain NUM1, hits give low values 0.954 | S. cerevisiae deletion strains, locus YEL061C, strain CIN8, hits give low values 1.07 | S. cerevisiae deletion strains, locus YGR078C, strain PAC10, hits give low values 1 | [2] 0.793 | S. cerevisiae deletion strains, locus YHR087W, strain rtc3, hits give low values 1 | S. cerevisiae deletion strains, locus YJR043C, strain POL32, hits give low values 0.987 | S. cerevisiae deletion strains, locus YJR075W, strain HOC1, hits give low values 1.05 | S. cerevisiae deletion strains, locus YKL190W, strain CNB1, hits give low values 0.966 | S. cerevisiae deletion strains, locus YLR039C, strain RIC1, hits give low values 0.938 | S. cerevisiae deletion strains, locus YLR058C, strain SHM2 (second series), hits give low values 1.01 | S. cerevisiae deletion strains, locus YLR085C, strain ARP6, hits give low values 1.02 | S. cerevisiae deletion strains, locus YLR262C, strain YPT6, hits give low values 0.941 | S. cerevisiae deletion strains, locus YML094W, strain GIM5, hits give low values 1.01 | S. cerevisiae deletion strains, locus YMR219W, strain ESC1, hits give low values 1.03 | S. cerevisiae deletion strains, locus YMR263W, strain SAP30, hits give low values 0.936 | S. cerevisiae deletion strains, locus YMR307W, strain GAS1, hits give low values 1.03 | S. cerevisiae deletion strains, locus YNL128W, strain TEP1, hits give low values 0.981 | S. cerevisiae deletion strains, locus YNL153C, strain GIM3, hits give low values 0.971 | S. cerevisiae deletion strains, locus YNL298W, strain CLA4 (second series), hits give low values 0.952 | S. cerevisiae deletion strains, locus YNL322C, strain KRE1, hits give low values 0.993 | S. cerevisiae deletion strains, locus YNR030W, strain Alg12, hits give low values 0.941 | S. cerevisiae deletion strains, locus YPL055C, strain LGE1, hits give low values 1.12 | S. cerevisiae deletion strains, locus YPL241C, strain CIN2, hits give low values 0.907 | S. cerevisiae deletion strains, locus YPR135W, strain CTF4, hits give low values 0.819 | S. cerevisiae strains, strain wild type, hits give low values 0.955
